Measured values: the supplement of paper PMC10849652
Targets with a hit are over-represented here; the source holds about 7,900 in all. About 0.6% of all pairs of compound and target were hits. Values without a mark were called inactive.

Key:
Test in all cases: log2 fold change, soluble protein after heating vs DMSO (PISA); higher = thermal stabilisation; K562 cells, 10 uM, 30 min; active = over 0.2 and 3.5 SD of the protein, either way, in both replicates (recomputed)
ibrutinib = compound: C=CC(=O)N1CCC[C@@H](n2nc(-c3ccc(Oc4ccccc4)cc3)c3c(N)ncnc32)C1 [ibrutinib]
How it was run: (§1)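 Aliquots of K562 cells (2×10^6 cells/mL) treated with 10 μM compound for 30 min were heated for 3 min over 48°C-58°C. After pooling and extraction in PBS with 0.5% NP-40 at 4°C, soluble protein from a 21,000xg, 90 min spin was quantified by TMTpro 16plex LC-MS/MS with channel sums equalised. Thermal stability is expressed against control samples, from duplicates, as a log2 fold change.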

[1] = compound: CC(=O)c1cnc2ccc(-c3cc(Cl)c(O)c(Cl)c3)nc2c1N[C@H]1CC[C@H](CN(C)C)CC1
How it was run: as §1

ralimetinib = compound: CC(C)(C)Cn1c(N)nc2ccc(-c3[nH]c(C(C)(C)C)nc3-c3ccc(F)cc3)nc21 [ralimetinib]
How it was run: as §1

[2] = compound: CC(C)(O)CC(=O)NCCn1ccc2ncnc(Nc3ccc(Oc4cccc(C(F)(F)F)c4)c(Cl)c3)c21
How it was run: as §1

[3] = compound: CC(C)C1=C2N=C(C=C(N2N=C1)NCC3=CC=CC=C3)NCCCCCCN
How it was run: as §1

[4] = compound: CC(C)C[C@@H](C=O)NC(=O)[C@H](CC(C)C)NC(=O)[C@H](CC(C)C)NC(=O)OCc1ccccc1
How it was run: as §1

[5] = compound: CC1=C(C(CC(=O)N1)C2=CC=C(C=C2)C(F)(F)F)C(=O)NC3=C(C=C4C(=C3)C=NN4)F
How it was run: as §1

[6] = compound: CC1=C(C2=C(C=C1)C(=O)C3=CC=CC=C3N2CCCN)C
How it was run: as §1

[7] = compound: CC1=C(C=C(C=C1)NC(=O)C2=CC(=CC=C2)C(C)(C)C#N)NC3=CC4=C(C=C3)N=CN(C4=O)C
How it was run: as §1

[8] = compound: CC1=C(C=C(C=C1)NC(=O)C2=CC(=CC=C2)N(C)C)NC(=O)C3=CC=C(C=C3)O
How it was run: as §1

[9] = compound: CC1=CC=C(C=C1)SC2=C3C=C(SC3=CN=C2)C(=O)N
How it was run: as §1

Nexturastat A = compound: CCCCN(Cc1ccc(C(=O)NO)cc1)C(=O)Nc1ccccc1 [Nexturastat A]
How it was run: as §1

vemurafenib = compound: CCCS(=O)(=O)Nc1ccc(F)c(C(=O)c2c[nH]c3ncc(-c4ccc(Cl)cc4)cc23)c1F [vemurafenib]
How it was run: as §1

[10] = compound: CCCS(=O)(=O)Nc1ccc(F)c(C(=O)c2c[nH]c3ncc(Cl)cc23)c1F
How it was run: as §1

[11] = compound: CCCc1cc(C)[nH]c(=O)c1CNC(=O)c1cc(-c2ccnc(N3CCN(C)CC3)c2)cc2c1cnn2C(C)C
How it was run: as §1

givinostat = compound: CCN(CC)Cc1ccc2cc(COC(=O)Nc3ccc(C(=O)NO)cc3)ccc2c1 [givinostat]
How it was run: as §1

barasertib = compound: CCN(CCCOc1ccc2c(Nc3cc(CC(=O)Nc4cccc(F)c4)[nH]n3)ncnc2c1)CCOP(=O)(O)O [barasertib]
How it was run: as §1

IRAK-1-4 Inhibitor I = compound: C1COCCN1CCN2C3=CC=CC=C3N=C2NC(=O)C4=CC(=CC=C4)[N+](=O)[O-] [IRAK-1-4 Inhibitor I]
How it was run: as §1

pinometostat = compound: CC(C)N(C[C@H]1O[C@@H](n2cnc3c(N)ncnc32)[C@H](O)[C@@H]1O)[C@H]1C[C@@H](CCc2nc3cc(C(C)(C)C)ccc3[nH]2)C1 [pinometostat]
How it was run: as §1

[12] = compound: CC1=NC(=CC=C1)C2=C(N=C(N2)C(C)(C)C)C3=CC4=NC=CN=C4C=C3
How it was run: as §1

UniProt O75056, sequence (O75056 whole entry, looked up): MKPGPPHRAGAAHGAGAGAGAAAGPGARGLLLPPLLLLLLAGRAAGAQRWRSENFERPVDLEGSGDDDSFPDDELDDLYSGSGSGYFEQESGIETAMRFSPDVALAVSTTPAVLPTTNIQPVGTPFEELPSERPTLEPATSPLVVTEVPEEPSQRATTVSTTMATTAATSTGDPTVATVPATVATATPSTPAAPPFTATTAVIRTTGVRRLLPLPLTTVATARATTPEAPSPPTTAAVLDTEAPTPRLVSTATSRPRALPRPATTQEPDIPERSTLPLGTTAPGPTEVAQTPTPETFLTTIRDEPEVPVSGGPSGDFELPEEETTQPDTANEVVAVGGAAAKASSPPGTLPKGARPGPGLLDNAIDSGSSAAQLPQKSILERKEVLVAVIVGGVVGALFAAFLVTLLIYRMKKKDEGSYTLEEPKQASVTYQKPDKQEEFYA
UniProt P60903, sequence (P60903 whole entry, looked up): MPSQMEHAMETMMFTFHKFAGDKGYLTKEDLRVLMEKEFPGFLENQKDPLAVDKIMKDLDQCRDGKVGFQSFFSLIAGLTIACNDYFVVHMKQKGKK
UniProt Q9H4P4, sequence (Q9H4P4 whole entry, looked up): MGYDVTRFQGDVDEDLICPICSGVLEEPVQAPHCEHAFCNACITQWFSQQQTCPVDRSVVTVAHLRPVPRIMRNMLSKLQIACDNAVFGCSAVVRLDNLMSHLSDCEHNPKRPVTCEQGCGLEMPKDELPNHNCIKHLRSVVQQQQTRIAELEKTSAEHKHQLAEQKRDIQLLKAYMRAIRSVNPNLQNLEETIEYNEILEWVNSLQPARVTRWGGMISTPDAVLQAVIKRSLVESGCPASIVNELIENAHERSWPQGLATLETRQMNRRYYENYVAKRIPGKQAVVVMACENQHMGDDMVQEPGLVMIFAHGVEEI
UniProt Q9Y3L5, sequence (Q9Y3L5 whole entry, looked up): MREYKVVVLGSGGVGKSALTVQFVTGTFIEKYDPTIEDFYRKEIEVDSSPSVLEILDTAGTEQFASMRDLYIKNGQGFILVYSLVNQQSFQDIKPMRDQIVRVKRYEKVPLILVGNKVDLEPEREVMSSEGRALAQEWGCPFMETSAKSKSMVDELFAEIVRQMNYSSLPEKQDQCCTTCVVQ
UniProt P43003, sequence (P43003 whole entry, looked up): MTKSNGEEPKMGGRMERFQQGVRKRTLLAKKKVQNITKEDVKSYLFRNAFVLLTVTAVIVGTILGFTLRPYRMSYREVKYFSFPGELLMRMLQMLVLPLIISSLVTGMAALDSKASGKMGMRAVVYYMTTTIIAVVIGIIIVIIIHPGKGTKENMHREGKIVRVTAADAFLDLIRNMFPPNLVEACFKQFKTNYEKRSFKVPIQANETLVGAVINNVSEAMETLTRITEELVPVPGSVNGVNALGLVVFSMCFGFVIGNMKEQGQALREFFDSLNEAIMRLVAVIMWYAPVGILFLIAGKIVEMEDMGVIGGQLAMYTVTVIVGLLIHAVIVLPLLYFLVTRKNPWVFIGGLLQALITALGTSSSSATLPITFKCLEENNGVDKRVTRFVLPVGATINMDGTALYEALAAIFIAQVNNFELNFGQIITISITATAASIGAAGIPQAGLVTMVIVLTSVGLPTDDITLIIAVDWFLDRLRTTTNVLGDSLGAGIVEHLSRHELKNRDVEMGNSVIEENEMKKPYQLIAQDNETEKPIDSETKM
UniProt O14796, sequence (O14796 whole entry, looked up): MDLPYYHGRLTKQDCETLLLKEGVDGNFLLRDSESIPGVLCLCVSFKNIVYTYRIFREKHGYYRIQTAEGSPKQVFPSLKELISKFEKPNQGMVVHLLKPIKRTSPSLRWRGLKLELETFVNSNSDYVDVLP
UniProt Q5VTB9, sequence (Q5VTB9 whole entry, looked up): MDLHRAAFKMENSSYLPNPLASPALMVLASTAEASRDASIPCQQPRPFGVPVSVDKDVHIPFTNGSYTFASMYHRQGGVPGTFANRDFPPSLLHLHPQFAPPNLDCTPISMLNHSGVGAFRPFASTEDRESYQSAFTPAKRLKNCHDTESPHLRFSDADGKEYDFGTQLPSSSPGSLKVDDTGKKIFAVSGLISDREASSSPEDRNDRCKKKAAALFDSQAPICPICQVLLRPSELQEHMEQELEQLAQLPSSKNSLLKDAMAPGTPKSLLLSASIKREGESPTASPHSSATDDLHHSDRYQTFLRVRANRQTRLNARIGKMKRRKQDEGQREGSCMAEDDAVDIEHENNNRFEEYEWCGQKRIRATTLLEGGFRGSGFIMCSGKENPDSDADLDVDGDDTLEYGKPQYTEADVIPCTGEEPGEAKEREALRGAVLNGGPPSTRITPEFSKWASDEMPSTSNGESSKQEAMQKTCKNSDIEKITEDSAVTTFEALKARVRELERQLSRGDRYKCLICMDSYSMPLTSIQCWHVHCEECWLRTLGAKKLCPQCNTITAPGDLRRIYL
UniProt Q5PRF9, sequence (Q5PRF9 whole entry, looked up): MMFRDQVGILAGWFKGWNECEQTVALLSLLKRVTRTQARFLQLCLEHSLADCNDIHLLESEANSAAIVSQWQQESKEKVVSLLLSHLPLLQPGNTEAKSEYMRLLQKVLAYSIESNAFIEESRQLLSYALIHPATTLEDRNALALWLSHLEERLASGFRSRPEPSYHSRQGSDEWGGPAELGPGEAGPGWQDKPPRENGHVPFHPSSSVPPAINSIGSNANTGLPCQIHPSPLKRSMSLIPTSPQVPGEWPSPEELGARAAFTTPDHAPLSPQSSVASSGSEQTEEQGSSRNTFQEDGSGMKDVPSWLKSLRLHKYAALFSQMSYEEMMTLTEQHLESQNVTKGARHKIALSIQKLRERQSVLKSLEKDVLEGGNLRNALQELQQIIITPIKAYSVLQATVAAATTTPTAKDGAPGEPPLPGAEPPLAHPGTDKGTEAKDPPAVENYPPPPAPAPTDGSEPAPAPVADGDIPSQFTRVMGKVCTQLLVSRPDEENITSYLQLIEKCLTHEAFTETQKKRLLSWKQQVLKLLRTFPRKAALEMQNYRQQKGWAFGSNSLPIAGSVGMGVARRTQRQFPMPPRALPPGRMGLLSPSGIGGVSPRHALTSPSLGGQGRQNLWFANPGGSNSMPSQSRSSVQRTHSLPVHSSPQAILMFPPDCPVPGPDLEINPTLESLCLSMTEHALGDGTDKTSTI
UniProt O15127, sequence (O15127 whole entry, looked up): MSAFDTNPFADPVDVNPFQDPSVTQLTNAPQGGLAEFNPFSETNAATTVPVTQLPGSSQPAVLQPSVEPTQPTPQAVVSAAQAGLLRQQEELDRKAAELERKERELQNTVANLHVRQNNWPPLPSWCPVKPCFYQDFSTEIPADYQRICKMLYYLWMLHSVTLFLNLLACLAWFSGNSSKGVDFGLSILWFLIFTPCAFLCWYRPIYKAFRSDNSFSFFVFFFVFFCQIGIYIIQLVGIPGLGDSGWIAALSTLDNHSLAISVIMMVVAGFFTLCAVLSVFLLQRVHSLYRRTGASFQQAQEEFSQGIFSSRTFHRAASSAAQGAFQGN
UniProt O75446, sequence (O75446 whole entry, looked up): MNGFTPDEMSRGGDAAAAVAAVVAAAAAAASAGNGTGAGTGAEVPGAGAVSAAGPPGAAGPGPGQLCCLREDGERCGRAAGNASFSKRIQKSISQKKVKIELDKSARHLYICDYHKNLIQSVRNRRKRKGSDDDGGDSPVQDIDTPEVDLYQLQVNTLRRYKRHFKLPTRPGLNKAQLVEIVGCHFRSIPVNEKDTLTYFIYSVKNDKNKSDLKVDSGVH
UniProt Q96EU6, sequence (Q96EU6 whole entry, looked up): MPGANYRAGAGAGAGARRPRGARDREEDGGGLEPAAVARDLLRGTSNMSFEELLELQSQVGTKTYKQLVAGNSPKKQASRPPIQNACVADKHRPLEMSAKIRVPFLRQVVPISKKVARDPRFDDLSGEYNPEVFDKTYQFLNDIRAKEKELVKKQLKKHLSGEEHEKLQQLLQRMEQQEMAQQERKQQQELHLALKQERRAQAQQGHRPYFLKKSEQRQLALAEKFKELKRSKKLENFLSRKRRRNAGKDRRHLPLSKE
UniProt Q86X27, sequence (Q86X27 whole entry, looked up): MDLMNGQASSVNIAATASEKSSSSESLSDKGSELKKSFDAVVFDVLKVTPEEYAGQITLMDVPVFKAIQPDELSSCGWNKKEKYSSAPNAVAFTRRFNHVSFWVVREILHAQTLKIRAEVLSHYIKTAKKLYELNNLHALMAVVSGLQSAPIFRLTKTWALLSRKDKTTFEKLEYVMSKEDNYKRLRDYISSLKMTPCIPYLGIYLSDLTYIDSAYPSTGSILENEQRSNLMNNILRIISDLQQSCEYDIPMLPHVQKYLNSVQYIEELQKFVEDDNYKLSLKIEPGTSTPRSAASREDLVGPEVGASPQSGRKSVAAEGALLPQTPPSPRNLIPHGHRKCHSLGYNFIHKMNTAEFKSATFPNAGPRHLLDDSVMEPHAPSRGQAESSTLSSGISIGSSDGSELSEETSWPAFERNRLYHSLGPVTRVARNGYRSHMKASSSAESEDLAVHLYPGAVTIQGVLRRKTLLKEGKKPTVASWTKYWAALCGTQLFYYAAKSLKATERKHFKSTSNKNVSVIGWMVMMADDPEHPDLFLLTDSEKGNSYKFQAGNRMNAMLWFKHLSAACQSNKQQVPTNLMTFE
UniProt Q7L099, sequence (Q7L099 whole entry, looked up): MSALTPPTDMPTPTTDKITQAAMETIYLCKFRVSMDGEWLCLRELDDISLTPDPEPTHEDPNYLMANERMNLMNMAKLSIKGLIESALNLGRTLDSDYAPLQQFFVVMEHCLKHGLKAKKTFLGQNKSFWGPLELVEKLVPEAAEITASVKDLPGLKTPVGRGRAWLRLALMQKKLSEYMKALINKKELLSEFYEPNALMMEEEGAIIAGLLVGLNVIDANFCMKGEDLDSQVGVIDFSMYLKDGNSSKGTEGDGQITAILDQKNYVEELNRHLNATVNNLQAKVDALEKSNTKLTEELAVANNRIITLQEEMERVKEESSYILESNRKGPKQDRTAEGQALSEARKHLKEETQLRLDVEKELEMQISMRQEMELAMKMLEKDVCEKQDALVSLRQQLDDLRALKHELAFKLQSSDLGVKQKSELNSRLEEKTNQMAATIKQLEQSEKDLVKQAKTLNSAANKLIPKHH

Target | log2 fold change (ibrutinib) | log2 fold change [1] | log2 fold change (ralimetinib) | log2 fold change [2] | log2 fold change [3] | log2 fold change [4] | log2 fold change [5] | log2 fold change [6] | log2 fold change [7] | log2 fold change [8] | log2 fold change [9] | log2 fold change (Nexturastat A) | log2 fold change (vemurafenib) | log2 fold change [10] | log2 fold change [11] | log2 fold change (givinostat) | log2 fold change (barasertib) | log2 fold change (IRAK-1-4 Inhibitor I) | log2 fold change (pinometostat) | log2 fold change [12]
RAP2C (UniProt Q9Y3L5) | 0.016 | -0.032 | 0.021 | -0.107 | 0.148 | 0.048 | -0.104 | 0.11 | -0.064 | 0.052 | -0.03 | 0 | 0.066 | -0.13 | -0.052 | -0.044 | -0.031 | – | – | –
SLC1A3 (UniProt P43003) | 0.168 | 0.056 | 0.058 | 0.007 | 0.238 | -0.064 | 0.018 | 0.029 | – | -0.047 | 0.043 | -0.099 | -0.043 | -0.095 | -0.127 | -0.1 | -0.01 | – | – | –
RBMY1E (UniProt A6NEQ0) | -0.024 | – | 0.131 | – | 0.134 | 0.141 | 0.026 | -0.01 | – | 0.009 | 0.183 | – | – | 0.082 | -0.023 | 0.059 | 0.135 | 0.019 | -0.032 | 0.075
RUFY3 isoform 3 (UniProt Q7L099) | – | 0.023 | 0.196 | – | -0.098 | -0.054 | -0.123 | 0.044 | -0.085 | -0.068 | 0.016 | – | -0.032 | -0.011 | -0.093 | 0.021 | – | -0.008 | 0.035 | 0.038
RNF41 (UniProt Q9H4P4) | -0.104 | 0.082 | – | – | – | – | – | – | – | – | – | – | – | – | – | – | -0.15 | – | – | –
SAP30 (UniProt O75446) | – | 0.085 | – | 0.151 | 0.111 | – | 0.041 | – | -0.292 | – | -0.078 | 0.025 | 0.04 | -0.157 | 0.037 | 0.019 | – | 0.018 | 0.111 | -0.164
SDC3 (UniProt O75056) | – | 0.089 | – | -0.006 | – | – | 0.042 | -0.036 | 0.091 | – | – | 0.016 | 0.073 | – | – | – | – | – | – | –
SH2D1B (UniProt O14796) | – | -1.57 (active) | 0.042 | -0.052 | 0.095 | 0.005 | 0.106 | -0.004 | -0.781 | 0.013 | -0.01 | 0.143 | 0.048 | -0.135 | -0.146 | -0.028 | – | 0.202 | 0.027 | -0.011
RBM26 isoform 3 (UniProt Q5T8P6) | – | -0.528 | – | – | – | – | – | – | 0.017 | – | – | – | – | – | – | – | – | – | – | –
SCAMP2 (UniProt O15127) | 0.09 | 0.08 | -0.019 | 0.013 | 0.003 | 0.036 | -0.093 | -0.066 | -0.032 | -0.032 | 0.046 | -0.061 | 0.081 | 0.043 | 0.013 | -0.085 | -0.029 | – | – | –
SCLT1 (UniProt Q96NL6) | -0.049 | – | – | – | – | – | -0.118 | 0.129 | -0.057 | – | – | – | 0.045 | – | 0.01 | – | 0.049 | -0.046 | 0.005 | -0.161
RNF220 isoform 3 (UniProt Q5VTB9) | – | 0.086 | – | – | 0.056 | – | – | – | – | – | 0.385 | – | – | 0.201 | – | -0.059 | – | – | – | –
RNF185 (UniProt Q96GF1) | 0.045 | 0.087 | -0.04 | – | -0.011 | -0.003 | 0.006 | 0.276 | – | -0.055 | -0.074 | – | 0.009 | 0.1 | -0.081 | -0.013 | 0.055 | – | – | –
RICTOR isoform 3 (UniProt Q6R327) | – | 0.866 (active) | – | -0.084 | -0.584 | – | 0.07 | -0.223 | -0.09 | – | 0.074 | 0.25 | – | 0.018 | – | -0.057 | – | – | – | –
RRP36 (UniProt Q96EU6) | 0.045 | 0.122 | 0.083 | 0 | 0.044 | 0.042 | 0.021 | -0.785 (active) | 0.001 | -0.168 | -0.045 | 0.24 | -0.117 | 0.002 | 0.136 | 0 | -0.218 | – | – | –
RPS3 (UniProt E9PJN9) | – | – | 0.228 | – | – | 0.134 | – | -0.126 | – | 0.125 | – | – | – | – | – | – | – | – | – | –
SAFB2 (UniProt K7EQU4) | 0.131 | – | – | -0.042 | – | – | -0.31 | – | – | – | – | 0.111 | – | – | – | – | 0.295 | -0.129 | -0.051 | 0.057
ROMO1 (UniProt P60602) | 0.069 | -0.044 | -0.024 | 0.052 | -0.051 | -0.083 | 0.039 | -0.077 | 0.087 | -0.011 | 0.005 | -0.066 | – | -0.017 | -0.082 | -0.027 | -0.036 | – | – | –
SAMD4B (UniProt Q5PRF9) | -0.024 | – | 0.053 | 0.133 | 0.142 | 0.04 | 0.05 | 0.039 | -0.501 (active) | -0.02 | 0 | 0.202 | – | -0.132 | – | 0.201 | 0.157 | 0.007 | 0.051 | -0.054
RPS19 (UniProt M0R2L9) | – | -0.083 | – | – | – | – | 0.538 | -0.177 | – | – | -0.169 | – | – | -0.98 | 0.113 | – | – | – | – | –
RAPGEF4 (UniProt Q8WZA2) | -0.025 | -0.022 | – | 0.065 | 0.089 | – | – | 0.109 | -0.046 | – | – | 0.245 | -0.267 | – | -0.203 | 0.248 | 0.041 | -0.184 | -0.096 | -0.235
RALGPS2 (UniProt Q86X27) | 0.061 | -0.045 | – | 0.051 | 0.141 | – | – | 0.029 | – | – | – | 1.06 (active) | 0.023 | – | -0.128 | -0.147 | -0.116 | -0.249 | 0.397 | -0.234
SIK3 (UniProt H0Y4E8) | – | -0.425 (active) | 0.135 | – | 0.186 | -0.167 | 0.179 | -0.124 | 0.017 | 0.18 | -0.062 | – | -0.08 | -0.076 | -0.026 | 0.098 | – | 0.043 | -0.036 | -0.066
SEPTIN5 (UniProt G3XAH0) | 0.018 | 0.123 | -0.056 | -0.133 | 0.092 | -0.009 | -0.003 | 0.027 | -0.002 | -0.046 | 0.04 | -0.255 (active) | 0.058 | 0.023 | -0.009 | 0.014 | 0.002 | – | – | –
RPS6KA5 (UniProt O75582) | – | – | -0.11 | -0.042 | -0.218 | 0.069 | – | – | – | -0.039 | 0.029 | 0.013 | – | 0.121 | 0.237 | 0.025 | – | 0.071 | -0.431 | -0.017
S100A10 (UniProt P60903) | 0.605 | -0.345 | – | – | – | – | -0.06 | 0.522 | 0.128 | – | 0.181 | – | – | -0.086 | – | – | 0.113 | – | – | –
